In PubChem BioAssay (EPA / NIEHS):
Results filed as inconclusive are left out. Active and inactive are the calls of the source. How the source made its calls, unless noted: active means hit-call score of the fitted dose curve at least 0.9, where 1 is the maximum; inconclusive means response in the unintended direction; inactive means score below 0.9.

Assays:
[1] = read-out: Thyroid Hormone Responsive (THRSP), THRSP (gene 7069); test: LTEA_HepaRG_THRSP: Life Technologies and Expression Analysis (LTEA) Assay for Thyroid Hormone Responsive (THRSP) using HepaRG (AID 2283536; active means hit-call score of the fitted dose curve at least 0.9, where 1 is the maximum; inactive means score below 0.9); conditions: mRNA level, 48 h; actives raise or lower the signal
Summary of the method: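 qRT-PCR read-out (Fluidigm TaqMan), housekeeping-normalized (ACTB/GAPDH/POLR2A). HepaRG, 48 h chemical exposure, 8-pt half-log series from 100 uM in 0.5% DMSO, duplicates. Bidirectional curve fit vs 0.5% DMSO baseline.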

[2] = read-out: Cellular tumor antigen p53 (Homo sapiens) (UniProt P04637); test: LTEA_HepaRG_TP53: Life Technologies and Expression Analysis (LTEA) Assay for Tumor Protein P53 (TP53) using HepaRG (AID 2283537; active means hit-call score of the fitted dose curve at least 0.9, where 1 is the maximum; inactive means score below 0.9); conditions: mRNA level, 48 h; actives raise or lower the signal
Summary of the method: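 Gain or loss of TP53 mRNA signal is scored relative to 0.5% DMSO after 48 h chemical treatment of HepaRG liver cells, tested in duplicate at eight half-log concentrations up to 100 uM.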

[3] = read-out: UDP glucuronosyltransferase (UGT1A1), UGT1A1 (gene 54658); test: LTEA_HepaRG_UGT1A1: Life Technologies and Expression Analysis (LTEA) Assay for UDP glucuronosyltransferase (UGT1A1) using HepaRG (AID 2283538; active means hit-call score of the fitted dose curve at least 0.9, where 1 is the maximum; inactive means score below 0.9); conditions: mRNA level, 48 h; actives raise or lower the signal
Summary of the method: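 UGT1A1 transcript level, measured by qRT-PCR with three housekeeping genes for normalization, after 48 h treatment of human HepaRG cells (0.5% DMSO, duplicates, up to 100 uM, half-log steps, 8 points). Curves fit both directions against DMSO baseline.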

[4] = read-out: UDP glucuronosyltransferase (UGT1A6), UGT1A6 (gene 54578); test: LTEA_HepaRG_UGT1A6: Life Technologies and Expression Analysis (LTEA) Assay for UDP glucuronosyltransferase (UGT1A6) using HepaRG (AID 2283539; active means hit-call score of the fitted dose curve at least 0.9, where 1 is the maximum; inactive means score below 0.9); conditions: mRNA level, 48 h; actives raise or lower the signal
Summary of the method: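 Expression was quantified by TaqMan qRT-PCR on Fluidigm arrays with ACTB/GAPDH/POLR2A normalization and bidirectional fitting against 0.5% DMSO. HepaRG cells (~100,000/well) were treated in duplicate for 48 h at eight half-log concentrations up to 100 uM in serum-free induction medium.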

[5] = read-out: X-box binding protein 1 (XBP1), XBP1 (gene 7494); test: LTEA_HepaRG_XBP1: Life Technologies and Expression Analysis (LTEA) Assay for X-box binding protein 1 (XBP1) using HepaRG (AID 2283540; active means hit-call score of the fitted dose curve at least 0.9, where 1 is the maximum; inactive means score below 0.9); conditions: mRNA level, 48 h; actives raise or lower the signal
Summary of the method: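 XBP1 transcript by qRT-PCR (housekeeping-normalized: ACTB, GAPDH, POLR2A) after 48 h chemical treatment of HepaRG cells, 8-point half-log series topping at 100 uM, vehicle 0.5% DMSO. Gain and loss of signal fitted relative to DMSO.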

[6] = LTEA_HepaRG_LDH_cytotoxicity: Cytotoxicity Assessment in the Life Technologies and Expression Analysis (LTEA) Assay (AID 2283563);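 on AC50: LDH activity released into spent culture medium as a marker of cell death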
Summary of the method: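 LDH release into culture medium read after 48 h chemical treatment of HepaRG cells. Duplicate wells, eight-point half-log series topping at 100 uM, 0.5% DMSO vehicle and baseline.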

[7] = TOX21_p53_BLA_p2_viability: Viability Assessment in the Tox21 HCT-116 p53 Agonism Beta-lactamase Assay, Phase 2 (AID 2283591);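 further: compound exposure lasted 16 h at 37 °C; actives lower the ATP signal meaning cytotoxicity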
Summary of the method: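 HCT116 p53-bla cells, 4000/well, dosed after 5 h plating (217-fold dilution of DMSO stocks) and incubated 16 h at 37C. Viability taken as cellular ATP by CellTiter-Glo luminescence after 30 min RT; signal loss marks cytotoxicity.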

[8] = TOX21_p53_BLA_p3_viability: Viability Assessment in the Tox21 HCT-116 p53 Agonism Beta-lactamase Assay, Phase 3 (AID 2283593);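 further: cells exposed to compound for 16 h before reading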
Summary of the method: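 HCT116 cells, 4000/well, dosed 5 h after plating by pin transfer (217-fold dilution from DMSO stock) and incubated 16 h at 37C, 5% CO2. Viability read as ATP luminescence with CellTiter-Glo after 30 min at room temperature.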

[9] = biological target: Cellular tumor antigen p53 (Homo sapiens) (UniProt P04637); test: TOX21_p53_BLA_p3_ratio: Tox21 HCT-116 p53 Agonism Beta-lactamase Assay, Ratio, Phase 3 (AID 2283596)
Summary of the method: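 Cells were seeded at 4000/well, rested 5 h at 37C, then dosed with DMSO compound solutions (217-fold dilution) for 16 h. CCF4-AM substrate was loaded for 2 h at room temperature, and the 460/530 nm emission ratio was fitted for gain of signal versus DMSO.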

[10] = TOX21_p53_BLA_p4_viability: Viability Assessment in the Tox21 HCT-116 p53 Agonism Beta-lactamase Assay, Phase 4 (AID 2283597);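 further: hits lower the luminescence signal meaning cytotoxicity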
Summary of the method: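 Cytotoxicity as reduced cellular ATP (CellTiter-Glo luminescence, 30 min room temperature), measured in the same wells following the CCF4 FRET p53 reading. Human HCT-116 cells received compounds in DMSO (217-fold dilution) for 16 h.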

[11] = TOX21_p53_BLA_p5_viability: Viability Assessment in the Tox21 HCT-116 p53 Agonism Beta-lactamase Assay, Phase 5 (AID 2283600)
Summary of the method: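 Viability came from CellTiter-Glo ATP luminescence, read after 30 min at room temperature. Before this, HCT-116 p53-bla cells (4000/well) had 16 hours of compound exposure at 37C, with DMSO stocks diluted 217-fold on transfer.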

[12] = biological target: Cellular tumor antigen p53 (Homo sapiens) (UniProt P04637); test: TOX21_p53_BLA_p4_ratio: Tox21 HCT-116 p53 Agonism Beta-lactamase Assay, Ratio, Phase 4 (AID 2283601)
Summary of the method: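 HCT-116 p53 beta-lactamase reporter cells (4000/well) preincubated 5 h, then compound (217-fold dilution of DMSO stock) for 16 h at 37C. CCF4-AM substrate added 2 h at room temperature; 460/530 nm emission ratio fitted upward versus DMSO.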

[13] = Tanguay_ZF_120hpf_MORT_legacy: (Legacy) Oregon State University Tanguay Lab 120 Hour Post-fertilization zebrafish Assay for Mortality (AID 2283633);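 on AC50: fitted as increase in binary mortality versus DMSO negative control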
Summary of the method: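 Static waterborne exposure from 6 to 120 hpf at 28C of single dechorionated wild-type (5D) embryos per well, 0.64% DMSO final. Death recorded present/absent by brightfield at 24 and 120 hpf.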

[14] = Tanguay_ZF_120hpf_YSE_legacy: (Legacy) Oregon State University Tanguay Lab 120 Hour Post-fertilization zebrafish Assay for Yolk Sac Edema (AID 2283634);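 on AC50: actives raise the incidence of yolk sac edema above the DMSO baseline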
Summary of the method: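 Presence or absence of yolk sac edema was recorded at 120 hpf in surviving larvae. These were wild-type Tropical 5D embryos, chorion removed at 4 hpf, held in static exposure at 28C from 6 hpf with 0.64% DMSO vehicle.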

[15] = Tanguay_ZF_120hpf_AXIS_legacy: (Legacy) Oregon State University Tanguay Lab 120 Hour Post-fertilization zebrafish Assay for Body Axis Malformation (AID 2283635);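 on AC50: potency for an increased fraction of larvae scored with body axis malformation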
Summary of the method: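 Binary scoring of axis defects at 120 hpf under brightfield, fitted positive versus DMSO. Tropical 5D embryos, chorion removed by pronase at 4 hpf, were singly exposed in sealed, dark plates at 28C from 6 hpf; DMSO 0.64% final.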

[16] = Tanguay_ZF_120hpf_EYE_legacy: (Legacy) Oregon State University Tanguay Lab 120 Hour Post-fertilization zebrafish Assay for Eye Malformation (AID 2283636);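 further: binary presence or absence of eye malformation scored by brightfield in 120 hpf larvae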
Summary of the method: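 5D wild-type embryos, pronase-dechorionated at 4 hpf; static exposure 6–120 hpf, 28C, dark; DMSO 0.64% final; 5uM trimethyltin chloride positive control. Binary eye-defect scoring at 120 hpf; dead embryos not scored.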

[17] = Tanguay_ZF_120hpf_SNOU_legacy: (Legacy) Oregon State University Tanguay Lab 120 Hour Post-fertilization zebrafish Assay for Snout Malformation (AID 2283637)
Summary of the method: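 Binary brightfield scoring of snout malformation at 120 hpf. Dechorionated 5D wild-type embryos, one per well, static exposure from 6 hpf at 28C, sealed and dark; final DMSO 0.64% (vol/vol), DMSO as baseline; 5uM trimethyltin chloride positive control.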

[18] = Tanguay_ZF_120hpf_JAW_legacy: (Legacy) Oregon State University Tanguay Lab 120 Hour Post-fertilization zebrafish Assay for Jaw Malformation (AID 2283638);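 on AC50: active means more embryos with jaw malformation than DMSO controls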
Summary of the method: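 Binary jaw-malformation call at 120 hpf by brightfield microscopy. Embryos (Tropical 5D strain, chorion removed at 4 hpf) were dosed statically at 6 hpf, one per well, at 28C with 0.64% DMSO. Embryos that died were not scored.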

[19] = ATG_XTT_Cytotoxicity: Cytotoxicity Assessment in the Attagene TRANS-FACTORIAL HepG2 Assay (AID 2283584)
Summary of the method: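 Viability endpoint from XTT after 24 h chemical exposure of reporter-transfected human HepG2 liver cells; signal loss fitted relative to DMSO negative control.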

Measured: AC50

Cellular tumor antigen p53 (Homo sapiens), sequence (P04637 whole entry, looked up): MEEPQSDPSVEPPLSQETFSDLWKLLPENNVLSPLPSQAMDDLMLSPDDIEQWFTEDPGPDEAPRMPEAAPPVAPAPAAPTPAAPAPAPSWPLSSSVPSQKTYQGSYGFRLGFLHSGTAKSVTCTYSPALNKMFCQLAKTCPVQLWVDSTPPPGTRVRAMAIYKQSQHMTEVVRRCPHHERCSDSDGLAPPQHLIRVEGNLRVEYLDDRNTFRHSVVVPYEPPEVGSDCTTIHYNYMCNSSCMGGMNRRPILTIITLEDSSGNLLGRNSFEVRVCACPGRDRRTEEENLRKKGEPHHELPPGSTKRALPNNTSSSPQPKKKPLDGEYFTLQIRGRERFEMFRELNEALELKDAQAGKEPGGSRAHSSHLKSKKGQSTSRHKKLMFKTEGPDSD

C#CCOC(=O)[C@@H](C)Oc1ccc(Oc2ncc(Cl)cc2F)cc1
active: [3] 20.2 µM
not listed: [19]
inactive: all other assays above

CN(C)C(=O)Nc1ccc(Cl)c(Cl)c1
active: [1] 27.2 µM | [3] 23.5 µM | [5] 21.7 µM
not listed: [16] | [18]
inactive: all other assays above

Cc1nn(C)c(Oc2ccccc2)c1C=NOCc1ccc(C(=O)OC(C)(C)C)cc1
active: [1] 3.57 µM | [2] 6.96 µM | [3] 2.29 µM | [4] 1.61 µM | [6] 8.6 µM | [13] 3.26 µM
not listed: [19]
inactive: all other assays above

O=C(O)C1(C(=O)Nc2ccc(Cl)cc2Cl)CC1
active: [1] 78 µM | [4] 79.6 µM | [5] 69.2 µM | [12] 46.1 µM | [14] 32.3 µM | [15] 10 µM
not listed: [19]
inactive: all other assays above

c1ccc2[nH]c(-c3cscn3)nc2c1
active: [3] 25.8 µM
not listed: [2] | [7] | [8] | [9] | [10] | [11] | [12]
inactive: all other assays above

CCCOC(=O)NCCCN(C)C
not listed: [10] | [17] | [19]
inactive: all other assays above

CCCCOC(=O)C(C)Oc1ccc(Oc2ccc(C(F)(F)F)cn2)cc1 (centres undefined)
not listed: [19]
inactive: all other assays above

C=CCOC(Cn1ccnc1)c1ccc(Cl)cc1Cl (centres undefined)
inactive: [5] | [19] | [15] | [16]
active: [1] 36.2 µM | [2] 12.2 µM | [3] 77.5 µM | [4] 72.4 µM | [13] 13.8 µM | [14] 1.46 µM | [17] 4.34 µM | [18] 3.98 µM

CCC(C)OC(=O)N1CCCCC1CCO (centres undefined)
active: [3] 34.2 µM
not listed: [7] | [9] | [15] | [19]
inactive: all other assays above

COC(=O)c1ccccc1C(=O)O
not listed: [7] | [8] | [12] | [16] | [19]
inactive: all other assays above

CCOC(=O)COc1cc(-n2ncc(C(F)(F)F)c(C)c2=O)c(F)cc1Cl
not listed: [8] | [9] | [11] | [18] | [19]
inactive: all other assays above

CCSC(=O)N(CC(C)C)CC(C)C
not listed: [7] | [8] | [11] | [19]
inactive: all other assays above

CCNc1nc(N)nc(Cl)n1
active: [3] 1.03 µM
not listed: [7] | [8] | [10] | [19]
inactive: all other assays above

N#CSCSc1nc2ccccc2s1
inactive: [3] | [4] | [5] | [19] | [14] | [15] | [16] | [17] | [18]
active: [1] 77.7 µM | [6] 75 µM | [13] 0.539 µM
